ChEMBL document CHEMBL4513146, “CO-ADD screening of Karazin Kharkiv National University (Ukraine) compounds”
Potency and affinity values are given separately.

The molecules below were run on Cryptococcus neoformans. Conditions: Concentration 32 ug.mL-1; ASSAY_TEST Inhibition of Fungal Growth; detection method Resazurin; Absorption (OD600-OD570); plate type 384well; NBS; CORNING #3640.

Compared with `O=C(Cn1nc2ccc(SCc3ccc(Cl)cc3)nn2c1=O)Nc1ccccc1C(F)(F)F`, `O=C(Cn1nc2ccc(Sc3cccc(F)c3)nn2c1=O)NCc1ccc(C(F)(F)F)cc1` is higher in Inhibition: -11.3% for the first, -8.13% for the second.

Compared with `COC(=O)c1sccc1NC(=O)Cn1nc2c(Oc3ccc(C)cc3)nc3ccccc3n2c1=O`, `COc1ccc(-c2cc3c4nn(CC(=O)Nc5cc(C)ccc5C)c(=O)n4ccn3n2)cc1` is higher in Inhibition: -31.95% for the first, -22.77% for the second.

First: COC(=O)c1ccc(NC(=O)CSc2nc3ccccc3n3c(C(C)C)nnc23)cc1
Second: COc1cccc(Sc2nc3ccccc3n3c(=O)n(CC(=O)N4CCCc5ccccc54)nc23)c1
The Inhibition of the first is lower: -21.14% for the first, -20.75% for the second.

Compared with `CCc1ccccc1Sc1nccn2c(=O)n(CC(=O)Nc3cc(C)ccc3C)nc12`, `O=C(Cn1nc2c(Sc3cccc(F)c3)nccn2c1=O)N1CCN(c2ccccc2)CC1` is higher in Inhibition: -13.69% for the first, -2.85% for the second.

First: O=c1c2nn(Cc3ccc(F)cc3)c(=O)n2ccn1-c1ccccc1
Second: CC(C)c1ccc(N(Cc2ccccc2F)S(=O)(=O)c2cccn3cnnc23)cc1
The Inhibition of the first is higher: -6.47% for the first, -6.6% for the second.

Going from `CC(=O)c1ccc(NC(=O)Cn2nc3c(SC4CCCCC4)nccn3c2=O)cc1` to `CCCCn1c(=O)c2sccc2n2c(=O)n(CC(=O)N3CCC(Cc4ccccc4)CC3)nc12`, the Inhibition rises from -15.4% to -0.28%.

Compared with `Cc1nnc2c(S(=O)(=O)N(Cc3ccccc3F)c3cc(F)cc(F)c3)cccn12`, `CC(C)c1ccc(N(Cc2cccc(Cl)c2)S(=O)(=O)c2cccn3cnnc23)cc1` is lower in Inhibition: -4.37% for the first, -7.96% for the second.
